# Laboratory results as given in PubChem BioAssay AID1851 (National Center for Advancing Translational Sciences (NCATS), 2009).
# “And” between values parts separate entries of the source, which are not always exact repeats. Equal entries are not always repeated. The whole screen tested about 16,000 compounds, of which about 2,600 (16%) were called active. Inconclusive results (about 20%) are left out. Calls follow the shape of the dose curve; as a rule, active = well fitted curve in the direction sought with a large enough effect; inconclusive = small, poorly fitted or top-dose-only effect, or effect the other way; inactive = no such curve, though single readings can be large or run the other way. A selection follows. More than one record can exist for a structure, and the calls need not agree.
# Target: Cytochrome P450 2D6 (Homo sapiens) (UniProt P10635)
# Sequence (P10635 whole entry, looked up): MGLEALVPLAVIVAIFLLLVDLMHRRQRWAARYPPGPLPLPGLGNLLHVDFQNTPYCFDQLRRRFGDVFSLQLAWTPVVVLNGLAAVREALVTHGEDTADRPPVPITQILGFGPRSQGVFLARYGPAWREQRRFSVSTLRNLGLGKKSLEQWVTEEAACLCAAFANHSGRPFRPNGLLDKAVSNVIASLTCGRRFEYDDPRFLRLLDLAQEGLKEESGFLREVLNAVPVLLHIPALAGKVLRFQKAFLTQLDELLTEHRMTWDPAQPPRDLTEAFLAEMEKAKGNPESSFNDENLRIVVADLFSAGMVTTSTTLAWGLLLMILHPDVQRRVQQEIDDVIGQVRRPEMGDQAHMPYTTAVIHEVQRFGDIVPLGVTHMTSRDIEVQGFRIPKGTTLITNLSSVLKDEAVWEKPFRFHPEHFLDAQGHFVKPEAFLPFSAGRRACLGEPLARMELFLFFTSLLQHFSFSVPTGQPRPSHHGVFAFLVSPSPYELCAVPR
# Test: Cytochrome panel assay with activity outcomes
# Settings: recombinant CYP, pro-luciferin dealkylation, luminescence, p450-cyp2d6; series mostly up to 57.1 µM; activity, negative = inhibition: at the top concentration
# % is scaled to controls: 0 for no effect and ±100 for the full control effect.
SMILES,"activity, negative = inhibition",AC50
Nc1ccc(-c2ccc(Nc3cc(S(=O)(=O)O)c(N)c4c3C(=O)c3ccccc3C4=O)cc2)c(S(=O)(=O)O)c1,6.34% [at 11.4 µM] (inactive),
CCN1CCN(S(=O)(=O)c2ccc(Cl)c(C(=O)Nc3nnc(CC(C)C)s3)c2)CC1,-26.9% (inactive),
CCc1cc2c(Sc3nc4ccccc4s3)ncnc2s1,-1.72% (inactive),
Cc1ccc(SCc2ccc(C(=O)NCc3ccncc3)cc2)cc1,,0.0447 µM (active)
CC(C)CC(=O)N1CCC(N2CCN(c3ccccc3)CC2)CC1,-26.8% (inactive),
CN(Cc1cc(Br)cc(Br)c1O)Cc1c(O)ccc2ccccc12,,1.58 µM (active)
CCN(CC)CCNc1ccc(CO)c2sc3ccccc3c(=O)c12,,5.01 µM (active)
O=C1c2ccccc2C(=O)c2c(NC3CCCCC3)ccc(Nc3ccc(S(=O)(=O)O)cc3)c21,-10.8% [at 11.4 µM] (inactive),
CCC(C)(C)c1ccc(Oc2cccc(C(=O)O)c2)cc1,13.3% [at 11.4 µM] (inactive),
O=C1C2=C(Nc3cc([N+](=O)[O-])ccc3N2)O[C@@H]1c1ccc([C@H]2OC3=C(Nc4ccc([N+](=O)[O-])cc4N3)C2=O)cc1,-7.54% [at 11.4 µM] (inactive),
CC(C)(C)[C@@]1(O)CCN2C[C@@H]3c4ccccc4CCc4cccc(c43)[C@@H]2C1,,79.4 nM (active) and 501 nM (active)
Cc1ccc(Cn2cccc(NC(=O)NC3CCCCC3)c2=O)cc1,-7.79% (inactive),
Cc1ccc(CNC(=O)C2CCC(=O)N2C2CCCCC2)cc1 (stereo not drawn),-21.6% (inactive),
CC(C)(C)N1C(=O)[C@H]2[C@@H]3[C@H](O)[C@H](O)CC(=O)[C@H]3CC[C@H]2C1=O,7.18% [at 11.4 µM] (inactive),
Cc1ccc2c(c1)N(CC(=O)NCc1cccs1)C(=O)C(C)O2 (stereo not drawn),,12.6 µM (active)
CCC/C=C(\CCC)C(NS(=O)(=O)c1ccc(Cl)cc1)c1ccccc1 (stereo not drawn),,20 µM (active)
C=C(C)CN(CC#N)CC(=C)C,5.94% [at 11.4 µM] (inactive),
Cc1cccc(Oc2coc3cc(OC(=O)c4cc5ccccc5oc4=O)ccc3c2=O)c1,3.71% (inactive),
CCn1c(SCC(=O)Nc2ccc3c(c2)OCCO3)nc2c(c1=O)SC(C)C2 (stereo not drawn),-11.9% (inactive),
CC[C@@]12CCCN3CCc4c(n(c5ccccc45)[C@](O)(C(=O)OC)C1)[C@H]32,,inactive and 251 nM (active)
O[C@@](CCN1CCCCC1)(c1ccccc1)C1CCCCC1,,5.01 µM (active) and 1.26 µM (active)
Cc1ccc(S(=O)(=O)NC(=O)OC23COCN2COC3)cc1,18.1% [at 11.4 µM] (inactive),
Cc1ccc(OC[C@H](O)[C@H](C)NC(C)C)c2c1CCC2,,15.8 µM (active) and inactive
CO[C@H]1COC(=O)C/C=C\[C@@H](C)COC(=O)[C@H]2CCCN2C(=O)C/C=C\[C@H]1C,-1.87% [at 11.4 µM] (inactive),

SMILES,"activity, negative = inhibition",AC50
CCc1nc(N2CCC3(CC2)OCCO3)c2nnn(Cc3ccccc3Cl)c2n1,-15.5% (inactive),
OCCNc1nc(NCCC2=CCCCC2)nc(N2CCOCC2)n1,,7.08 µM (active)
Cc1cccc(NC(=S)NC(=O)c2cc(-c3ccccc3)nc3ccccc23)c1,17.4% (inactive),
Cc1oc(=O)c(NC(=O)c2ccccc2)cc1C(=O)c1ccccc1,-15.9% (inactive),
Cc1ccc(C)c(N2CCN(C(=O)c3ccc4nc(-c5ccco5)c(-c5ccco5)nc4c3)CC2)c1,,3.16 µM (active)
O=C1c2ccccc2-c2ccc(NC(=O)[C@H]3CCCC[C@@H]3C(=O)O)cc21,-8.68% [at 11.4 µM] (inactive),
Cc1cc(NC(=O)C2CCCCC2)nc2c1c(=O)oc1ccccc12,,20 µM (active)
O=c1cc(O)cc(/C=C\c2ccc(O)c(O)c2)o1,-4.59% (inactive),
CO[C@H]1COC(=O)CCC[C@@H](C)[C@H](OC)COC(=O)[C@H]2CCCN2C(=O)C/C=C\[C@@H]1C,6.78% [at 11.4 µM] (inactive),
CCCCNC(=S)NNC(=O)CCn1nc(C)c(Br)c1C,-1.01% (inactive),
COc1cc(OC)cc(C(=O)Nn2cc(C(=O)N3CCN(C)CC3)c3ccccc3c2=O)c1,-15.2% (inactive),
O=C1C2C3C=CC(C3)C2C(=O)N1/N=C/c1cn(Cc2ccc(F)cc2)c2ccccc12 (stereo not drawn),-15.6% (inactive),
Nc1nc(-c2cccc([N+](=O)[O-])c2)cc(-c2cc(-c3cccc([N+](=O)[O-])c3)nc(N)n2)n1,-5.72% [at 11.4 µM] (inactive),
CC(=O)NCCNc1ccnc(-c2ccccc2C(F)(F)F)n1,-6.01% (inactive),
S=c1[nH]nc(-c2ccncc2)n1CC1CCCO1 (stereo not drawn),5.32% (inactive),
COc1cccc(NC(=O)C2c3cc(OC)c(OC)cc3C(=O)N(C)C2c2cccnc2)c1 (stereo not drawn),-22.7% (inactive),
CC(C)C12CC[C@@]3(CC[C@H]4[C@@](C)(CCC[C@]4(C)C(=O)O)[C@@H]3C1)[C@@H](CN)C2,6.15% [at 11.4 µM] (inactive),
CCCc1nnc(NC(=O)CCC(=O)N2CCN(c3ccccn3)CC2)s1,-3.96% (inactive),
N[C@H](Cc1ccc(Cl)cc1)C(=O)O,-8.94% (inactive),
CCOC(=O)CC1NC(=O)c2ccccc21 (stereo not drawn),11.6% (inactive),
CC(=O)Nc1c(I)c(C(=O)N[C@H]2[C@@H](O)[C@H](O)[C@H](CO)O[C@@H]2O)c(I)c(N(C)C(C)=O)c1I,,inactive
Cc1ccccc1-c1cncnc1NC1CCNCC1,,10 µM (active)
COc1cc(NS(C)(=O)=O)ccc1Nc1c2ccccc2nc2ccccc12,-12.4% (inactive),
CC1(C)CC(=O)c2cn3ncnc3nc2C1,5.99% (inactive),

SMILES,"activity, negative = inhibition",AC50
C/C(=C\C(=O)c1ccc(Br)cc1)NCc1ccc2c(c1)OCO2,,7.94 µM (active)
O=C(CCn1nc(-c2ccc(Cl)cc2)ccc1=O)N1CCOCC1,-10.2% (inactive),
CCCCOC(=O)CCc1c(C)[nH]c(=O)c(C#N)c1C,-6.68% (inactive),
COc1ccc(C(=O)Nc2nc3c(s2)Cc2cc(OC)ccc2-3)cc1,-14.7% (inactive),
O=c1c(-c2cccs2)nc2cncnc2n1-c1ccccc1,-5.51% (inactive),
COc1cccc(Cn2c(=O)c(-c3ccc(Cl)cc3)nc3cnc(OC)nc32)c1,-8.08% (inactive),
Cc1cc(C=O)c(C)n1-c1ccc(N2CCCCC2)c([N+](=O)[O-])c1,27.9% (inactive),
Cn1c(=S)c2[nH]c(SCCN3C(=O)c4ccccc4C3=O)nc2n(C)c1=O,2.46% [at 11.4 µM] (inactive),
COc1ccc2nc3c(c([Si](C)(C)C(C)(C)C)c2c1)Cn1c-3cccc1=O,,2 µM (active)
CN(C)S(=O)(=O)Oc1ccsc1C(=O)Nc1ccc(Cl)cc1,,22.4 µM (active)
COC(=O)C1CSC(C(=O)OC)N1C(=O)Nc1ccccc1 (stereo not drawn),27.1% (inactive),
O=C(Nc1ccc([N+](=O)[O-])cc1Cl)c1cc(Cl)ccc1O,,31.6 µM (active) and inactive
N#CC(c1ccc(Cl)cc1)c1nc2ccccc2nc1C(F)(F)F (stereo not drawn),-19.3% (inactive),
CCCCC#Cc1nc(N)c2ncn([C@@H]3O[C@@H](C(=O)NCC)[C@H](O)[C@@H]3O)c2n1,11% (inactive),
O=C(O)/C=C\[C@H](O)c1ccc(Cl)cc1,0.669% (inactive),
Cc1ccccc1-c1ccc2ncnc(N3CCNCC3)c2c1,-9.34% (inactive),
CC(C)C1NC(=S)N(Cc2ccccc2)C1=O (stereo not drawn),10% (inactive),
O=c1c(-c2cc(F)cc(F)c2)nc2cncnc2n1Cc1ccccc1Cl,-8.97% (inactive),
CC(C)NC(=O)c1ccccc1NC(=O)/C=C/c1ccc([N+](=O)[O-])cc1,2.09% (inactive),
CSc1ccc2c(c1)N(CCCN(C)C)c1ccccc1S2,,0.501 µM (active)
COc1ccc(N2CCN(C(=S)Nc3cc(C)ccc3C)CC2)cc1,-18.8% (inactive),
O=C(CSCc1ccccc1Cl)NNC(=O)c1ccccc1,1.46% (inactive),
CC(C)NC(=O)N1CC[C@@]2(CCCN(C(=O)c3csnn3)C2)C1,0.0943% (inactive),
CC(=O)c1[nH]c(C)c(C(C)=O)c1C,-1.55% (inactive),

SMILES,"activity, negative = inhibition",AC50
COc1ccc(-n2c(=O)c(-c3cccs3)nc3cnc(Nc4cccc(OC)c4)nc32)cc1,6% (inactive),
COc1ccc(NS(=O)(=O)c2cc(-c3nnnn3C)ccc2OC)cc1,-18.8% (inactive),
O=C(O)c1cc(=O)c2c(Cl)cc(Cl)cc2[nH]1,-3.15% (inactive),
O=C(O)c1cscc1Cc1cccs1,14.2% [at 11.4 µM] (inactive),
CCc1sc(-c2c(C#N)c(N)nc3c2CCCCCC3)cc1[N+](=O)[O-],-11.8% (inactive),
COc1ccc(-n2c(=O)cnc3cnc(N4CCNCC4)nc32)cc1,4.72% (inactive),
CO[C@@H]1/C=C\CC(=O)N[C@@H](C)C(=O)OC[C@@H](OC)[C@H](C)/C=C\CC(=O)OC[C@H]1C,10.8% [at 11.4 µM] (inactive),
CC(C)CCOc1ccc(NC(=O)C2OC3OC(C)(C)OC3C3OC(C)(C)OC23)cc1 (stereo not drawn),0.481% (inactive),
O=C(NNS(=O)(=O)c1cc(Cl)cc(Cl)c1)c1sccc1-n1cccc1,-28.4% (inactive),
COc1ccc2c(c1[N+](=O)[O-])CCC/C2=N/OC(=O)c1cccc2ccccc12,-1.88% (inactive),
Cn1nnnc1SCc1ccccc1[N+](=O)[O-],-7.73% (inactive),
N#CN(CC(N)=O)c1nc(N2CCCCC2)nc(N2CCCCC2)n1,,14.1 µM (active)
Cn1nc(-c2ccccc2)c(C(=O)Nc2ccc(Cl)cc2)c1Cl,18.7% (inactive),
COC(=O)C(C)Sc1nc2c(cnn2-c2ccc(C)cc2)c(=O)[nH]1 (stereo not drawn),7.04% (inactive),
NC(=O)Nc1n[nH]c(-c2ccccc2)n1,9.86% [at 11.4 µM] (inactive),
Cc1ccc(S(=O)(=O)N(CC(=O)N/N=C/c2ccc(F)cc2)c2cccc3cccnc23)cc1,-8.45% (inactive),
Cn1nc(C(F)(F)F)c(/C=N/OC(=O)c2ccccc2Cl)c1SCc1ccc(Cl)cc1,-27.3% (inactive),
O=C(CC1C(=O)N(c2ccc(Cl)cc2)C(=S)N1CCc1ccncc1)Nc1ccc(F)cc1 (stereo not drawn),,2.24 µM (active)
CCOCCCNC(=O)CCS(=O)(=O)Cc1ccc(C)cc1,-3.09% (inactive),
COc1ccc(N2CCN(C(=S)Nc3cc(C)cc(C)c3)CC2)cc1,-6.18% (inactive),
CN1CCN(c2ccnc(-c3ccc(N(C)C)cc3)n2)CC1,-12.6% (inactive),
